Assay outcomes from PubChem BioAssay.
The list is not random: actives were taken first. Their share in the collection is about 2.4%.
CHO-K1 Ca ag – nonselective activator or artifact in parental CHO-K1 cells | activation, % at 3 µM | Fluo-8 calcium fluorescence; scaled to maximal ATP response, vehicle zero | AID 602248 | hit rate 0.48% among 360,000; in the data active means activation above about 15%;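 further: untransfected CHO-K1 host cells lacking M1 receptor as counterscreen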
M1 antag – human CHRM1 antagonism; P11229; CHO-K1 hM1, Fluo-8 calcium fluorescence, ACh EC80 antagonist; inhibition, % at 3 µM; hit rate 1.3% among 360,000; AID 588852;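 active means percent inhibition above its own plate's cutoff, namely the mean of that plate's compound wells plus 3 SD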;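 further: peak over basal fluorescence ratio during 140 s after agonist addition; 0% = ACh EC80 plus DMSO and 100% = DMSO alone without agonist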
Target sequence (P11229 whole entry, looked up): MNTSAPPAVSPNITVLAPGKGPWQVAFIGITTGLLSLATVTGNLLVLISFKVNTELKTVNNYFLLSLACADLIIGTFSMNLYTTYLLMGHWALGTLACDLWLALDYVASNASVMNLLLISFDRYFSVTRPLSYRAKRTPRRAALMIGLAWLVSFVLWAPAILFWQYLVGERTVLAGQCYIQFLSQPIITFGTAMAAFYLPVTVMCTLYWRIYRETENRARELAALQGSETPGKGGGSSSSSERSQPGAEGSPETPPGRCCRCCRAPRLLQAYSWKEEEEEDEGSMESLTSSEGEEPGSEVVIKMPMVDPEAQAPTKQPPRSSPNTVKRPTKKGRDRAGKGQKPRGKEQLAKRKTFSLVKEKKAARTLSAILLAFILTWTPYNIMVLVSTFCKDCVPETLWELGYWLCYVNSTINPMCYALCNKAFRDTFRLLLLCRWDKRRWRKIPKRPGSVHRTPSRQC
M1 ag – human M1 muscarinic receptor agonism; P11229; activation, % at 3 µM; hit rate 0.33% among 360,000; CHO-K1 hM1, Fluo-8 calcium fluorescence, agonist mode; 0% DMSO, 100% acetylcholine EC100; AID 588814;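 active means activation above the run's mean compound activation plus 3 SD, cut at about 16% in these data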;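 further: peak over basal fluorescence ratio within a 140 s kinetic read after compound addition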
CHO-K1 Ca antag – nonselective inhibitor or artifact in parental CHO-K1 cells. hit rate 0.6% among 360,000. inhibition, % at 3 µM. ATP-induced calcium, Fluo-8 fluorescence. AID 602250;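 active means inhibition above a per-plate cutoff, the plate's mean sample inhibition plus 3 SD, cut at about 24% in these data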;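 further: 0% = DMSO plus EC80 ATP and 100% = DMSO alone without ATP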
CHRM1 PAM – positive allosteric modulators of human M1 muscarinic receptor; hit rate 0.088% among 360,000; CHO-K1 hM1, Fluo-8 calcium fluorescence, ACh EC20; 0% = ACh EC20, 100% = maximal ACh; activation, % at 3 µM; P11229; in the data active means activation above about 19%, passing the limit was not always enough
M1 PAM parental – nonselective activator or artifact in parental CHO-K1 calcium assay | ATP EC20, Fluo-8 calcium fluorescence; 0% at ATP EC20, 100% at ATP max | activation, % at 3 µM | hit rate 0.02% among 360,000 | AID 602247;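 active means activation above the run cutoff, the mean activation of all test compounds plus 3 SD, cut at about 40% in these data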;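 further: peak over basal fluorescence ratio in a 140 s read after ATP addition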
The depositor's hits bear a star.

SMILES	CHO-K1 Ca ag	M1 antag	M1 ag	CHO-K1 Ca antag	CHRM1 PAM	M1 PAM parental
COc1ccc(C#Cc2ccc3c(c2)O[C@@H](CN(C)C(=O)Nc2cccc(OC)c2)[C@H](C)CN([C@@H](C)CO)S3(=O)=O)cc1	1	4	-3	13	-12	-6
Cc1ccccc1OCC(=O)N(Cc1ccc(N(C)C)cc1)C1CCS(=O)(=O)C1 (stereo not given)	1	5	-5	-6	1	19
O=C1[C@H](Oc2ccccc2)[C@@H](c2ccncc2)N1c1ccncc1	1	-5	0	-8	3	20
O=C(Nc1ncccc1O)c1ccc(Cl)c(S(=O)(=O)N2CCCCC2)c1	0	16	-2	38*	-6	-14
CCOC(=O)c1cnc2ccc(OCC)cc2c1N1CCN(C)CC1	1	-1	-3	-14	2	21
COc1ccc(CN(CCC(c2ccc(F)cc2)C2CCOC(C)(C)C2)C(=O)c2ccco2)cc1 (stereo not given)	5	26*	-8	2	-24	5
Cc1[nH]c(=O)c(C#N)c(C)c1CCC(=O)NCc1ccc(Cl)cc1	0	2	-4	-4	2	9
O=c1c2cc(NC(=S)NCCN3CCCCCC3)ccc2nc2n1CCCCC2	0	13	-9	-5	-15	-6
CCOC(=O)c1c(C)sc2c1N(C(=O)CN(CC)CC)c1cc(Cl)ccc1S2	0	12	-5	-16	-14	6
COc1ccccc1NC(=O)c1ccc(NC(=O)COC(=O)C2CCCCC2)cc1	19*	-7	-7	7	-1	7
O=C1COC(c2ccccc2)=CN1Cc1ccccc1	5	-6	-3	-15	6	10
CC[C@]1(C(=O)OC)[C@H]2C(=O)N(C)C(=O)[C@H]2[C@H]2CN(C)C(=NC3CCCCC3)N21	0	-1	-10	-8	0	7
Nc1nc(N)c2cc(S(=O)(=O)c3ccc4ccccc4c3)ccc2n1	10	22	3	9	-11	-2
CCC[N+]1(CC#CC(O)(c2ccccc2)C2CCCCC2)CCCCC1 (stereo not given)	0	99*	-7	1	-28	-4
CC(C)(C)NS(=O)(=O)c1ccc(NC(=O)CS(=O)(=O)Cc2ccccc2)cc1	1	-10	-4	2	10	7
C[C@H](CO)N1C[C@H](C)[C@@H](CN(C)C(=O)Nc2ccc(C(F)(F)F)cc2)Oc2ccc(NC(=O)Nc3ccc4c(c3)OCO4)cc2C1=O	0	-9	-2	-10	7	1
O=C(c1cccc(C(F)(F)F)c1)C1CCCN(Cc2cccc(OCCO)c2)C1 (stereo not given)	4	39*	-11	9	-31	-2
O=C(Nn1c(C2CCCCC2)nc2ccccc2c1=O)c1ccc([N+](=O)[O-])cc1	0	-3	-3	24*	11	-14
COC(=O)c1ccc(/C=C/C(=O)OCC(=O)Nc2sccc2C(N)=O)cc1	16*	47*	5	10	-25	-17
Cc1ccc(S(=O)(=O)Nc2ccc3c(c2)nc(CCN2CCCCC2)n3C)cc1	0	15	-7	5	-11	-2
CC(=O)Nc1ccc(S(=O)(=O)Nc2cccc3[nH]ncc23)cc1	13	-5	-8	31*	6	-17
CCN1/C(=C/c2ccc3cc(C)ccc3[n+]2CC)Sc2cc(C)ccc21	22*	67*	26*	43*	-18	-15
CCN(CC)CCSc1nnc2c3cc(F)ccc3n(Cc3ccccc3)c2n1	0	14	-11	-5	-21	0
CC(C)CSC1=NSC2=NC(=O)/C(=C\c3ccccc3)C(=N)N12	0	15	-3	0	-6	-14
Cc1cc(C)nc(N(C#N)Cc2cccc(Cl)c2)n1	-1	-4	-2	-4	8	-11
SMILES	CHO-K1 Ca ag	M1 antag	M1 ag	CHO-K1 Ca antag	CHRM1 PAM	M1 PAM parental
Cc1cc(C(=O)Nc2ccon2)ccc1[N+](=O)[O-]	21*	-6	-2	2	7	2
CC1(c2ccc(OC(F)F)cc2)NC(=O)N(CC(=O)Nc2ccc3c(c2)OCO3)C1=O (stereo not given)	29*	17	39*	-14	-5	20
CCOc1ccc(C(=O)NC2CC3CCCC(C2)N3Cc2ccccc2)cc1 (stereo not given)	0	38*	-10	-3	-22	-12
CC1(C(=O)NS(=O)(=O)c2ccc(F)cc2F)CCN1C(=O)Cc1ccc(Cl)cc1Cl (stereo not given)	0	0	-3	27*	-1	-9
O=C(Nc1cccnc1)c1cn(-c2ccccc2)nc1-c1cccs1	5	6	-1	-5	-9	5
O=c1oc2c(O)cccc2cc1-c1nc2ccccc2[nH]1	13	10	18*	11	-9	-8
Cc1ccc(NC2=NCC(Cc3ccc(Br)cc3)S2)cc1 (stereo not given)	10	38*	-9	-8	-26	29
CCOC(=O)c1csc(N)n1	3	-11	-5	-9	9	18
CC(C)(C)C(=O)N1CCC[C@H]1C(O)(c1ccccc1)c1ccccc1	-1	-1	-4	8	1	-2
C[C@@H]1CN([C@H](C)CO)C(=O)c2cc(Br)cnc2O[C@H]1CN(C)C	1	-4	-7	-8	2	17
CC1CCC(C(C)C)C(OC(=O)COC(=O)c2ccc(N)cc2)C1 (stereo not given)	1	-5	-8	-7	7	23
Cc1ccc(N/C(N)=N/c2nc(C)cc(N3CCCCC3)n2)c(C)c1	11	34*	-10	25*	-32	4
CCCCN(CCCC)CCNC(=O)CN1C(=O)CSc2ccc(S(=O)(=O)N3CCOCC3)cc21	0	87*	-6	-13	-24	7
CC(C)Nc1nnc(SCC(=O)Nc2ccc3c(c2)C(=O)c2ccccc2C3=O)s1	6	31*	-2	3	-17	3
COc1ccccc1NC(=O)N1CCc2[nH]c3ccc(F)cc3c2C1	2	-17	26*	-16	-10	23
CC(=O)c1ccc(OCC(=O)OCC(=O)c2ccc(S(=O)(=O)N3CCCCC3)cc2)cc1	4	-16	2	3	2	3
COCCCNc1ccn2nc(-c3ccc(Cl)cc3)cc2n1	2	-11	-1	24*	6	-4
CCNC(=O)C1(C)CCN1C(=O)CCc1cccc(Cl)c1 (stereo not given)	1	-4	-1	1	5	8
Cc1cccc(C(=O)NC(=S)NNC(=O)c2ccc(Cl)cc2)c1	110*	37*	93*	48*	-29	-16
COc1ccc(C(=O)N(C)Cc2ccc(C)o2)cc1OC1CCN(C(C)=O)CC1	0	4	-1	6	8	-1
COc1ccc(NC(=S)N2CCC(C(=O)c3ccc(Cl)cc3)CC2)cc1	1	-5	-1	-4	1	18
O=C(Nc1ccccc1)c1ccc(CN2CCc3ccccc3C2)cc1	7	-6	-13	24*	-11	-13
CN(CC1CCCN(CCc2ccc(Cl)cc2)C1)C(=O)c1ccc2nc[nH]c2c1 (stereo not given)	0	48*	-7	-1	-20	-3
C#CC[N+](C)(C)CCCCCCCCC	0	8	-7	-5	-3	24
